Bioassay records deposited in PubChem by several laboratories.
Most compounds without a hit are left out; they make up all but 2.8% or so of the library.
MITF act = activators of MITF-driven TRPM1 promoter activity in SK-MEL-5 cells | activation, % at 12.5 µM | SK-MEL-5 TRPM1-promoter luciferase, 24 h; % of positive control, neutral wells = 0 | 0.75% of 300,000 active;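 active = mean activation of at least 80% with every replicate also reaching 80%; inconclusive = mean reaches 80% but some replicate falls short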
Wnt bcat act = activates Wnt/beta-catenin signaling in a reporter cell assay; AID 743398; activator, plate reader; 1.2% of 300,000 active; activation, % at 9.35 µM; in the data active = activation above about 30%, passing the limit was not always enough; inconclusive = no clear call, values can overlap the other calls
GAA850 FXN act = increases GAA850 frataxin promoter reporter activity. HEK293 lucGAA850 FXN promoter luciferase reporter, 24 h; percent of 10 µM SAHA response. activation, % at 6 µM. 0.56% of 360,000 active;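 active = activation above the average of all compounds screened plus 3 SD, cutoff fixed separately per campaign, cut at about 7.5% in these data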
esBAF inh = SWI/SNF esBAF complex inhibition; mouse ES cells, Bmi1-luciferase knock-in reporter, 24 h; 100% = twice the neutral-well signal; reporter increase, % at 12.5 µM; 2% of 350,000 active; AID 602393; in the data active = activation above about 40%; inconclusive = no clear call, values can overlap the other calls;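 also: a rise in the Bmi1 reporter signal indicates esBAF inhibition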
Ring1 derepress = esBAF inhibition confirmed by Ring1 de-repression | shares compounds with esBAF inh | mouse ESC E14, Ring1 mRNA RT-qPCR fold change | fold change at 33 µM | 550 tested, under 10 active | AID 743176;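 active = Ring1 gene expression raised more than 2-fold over untreated cells in both replicates at either tested dose; inconclusive = only one replicate above 2-fold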;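 also: Ring1 transcript normalised to actin housekeeping signal by TaqMan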
esBAF Fgf4 qPCR = esBAF inhibition confirmed by Fgf4 repression; shares compounds with esBAF inh; mouse ESC E14, Fgf4 mRNA qPCR fold change; active compounds read low; Fgf4 expression fold change at 33 µM; 4% of 550 active;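 active = Fgf4 expression under 0.8 fold of control in both repeat measurements at one or both tested doses; inconclusive = under 0.8 fold in just a single repeat measurement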;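 also: Fgf4 transcript normalised to actin in duplex TaqMan qPCR; cells exposed to compound for 24 h before lysis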
Bmi1 derepress = esBAF inhibition confirmed by Bmi1 de-repression | shares compounds with esBAF inh | mouse ESE14 ES cells, Bmi1 mRNA qPCR fold; active compounds read high | fold change at 33 µM | 550 tested, under 10 active | AID 743180;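 active = Bmi1 expression fold change above 6 at either tested concentration, seen in replicate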;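 also: higher fold means more Bmi1 de-repression and stronger esBAF inhibition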
A549 cytotox = cytotoxicity in A549 cells | shares compounds with esBAF inh | plate reader | cell viability change % (negative = cytotoxic), % at 25 µM, hits read low | 550 tested, under 10 active | AID 743188; call rule not given here
HepG2 cytotox SP = cytotoxicity in HepG2 cells | shares compounds with esBAF inh | plate reader; active compounds read low | activity change, negative = inhibition, % at 25 µM | 4% of 550 active; in the data active = activity change below about -50%
HEK293 tox SP = kills or reduces viability of HEK293 cells. 3% of 550 active. AID 743190. HEK293 cytotoxicity, plate reader. activity change, negative = inhibition, % at 25 µM, hits read low. shares compounds with esBAF inh; in the data active = activity change below about -38%, passing the limit was not always enough
Numbers stand for hits; n = inactive; u = inconclusive; x = not tested or not shown.

SMILES	MITF act	Wnt bcat act	GAA850 FXN act	esBAF inh	Ring1 derepress	esBAF Fgf4 qPCR	Bmi1 derepress	A549 cytotox	HepG2 cytotox SP	HEK293 tox SP
COc1ccc(Nc2cc(C)c3c(O)cccc3n2)cc1	130	n	n	57	n	n	n	n	n	n
COc1ccc2oc3cc(Cl)ccc3c(=O)c2c1	x	n	x	80	n	u	n	n	n	n
O=C(CCN1C(=O)/C(=C/C=C/c2ccccc2)SC1=S)Nc1cccnc1	n	n	n	66.6	n	0.591	n	n	n	n
C[C@@H]1CN([C@H](C)CO)C(=O)c2cc(NC(=O)CCN3CCOCC3)ccc2O[C@H]1CN(C)Cc1ccc(-c2ccccc2)cc1	x	x	x	n	x	x	x	x	x	x
CC(=Nc1ccccc1O)c1sc2ccccc2c1O	n	86	n	83	n	n	n	n	n	n
O=C(CC(NC(=O)OCc1ccccc1)c1nn[nH]n1)OCc1ccccc1 (configuration not stated)	x	n	n	75.2	n	n	n	n	n	n
Cc1ccc(NC(=O)C2CCCN(c3ncccn3)C2)cc1C (configuration not stated)	n	n	n	55	n	n	n	n	n	n
N/C(=N\OC(=O)C1CCCCC1)c1ccc(Cl)cc1	n	n	n	65	n	n	n	n	n	n
CN(Cc1ccccn1)C(=O)c1cc(COc2ccc(F)c(F)c2)on1	x	n	n	72.6	n	n	n	n	n	n
COCC(=O)Nc1ccc2c(c1)C(=O)N(C)[C@H]1CC[C@H](CC(=O)Nc3cn(C)nc3C)O[C@H]1CO2	x	x	x	n	x	x	x	x	x	x
Cc1csc(N/N=C/c2ccccc2F)n1	n	n	n	62	n	n	n	n	-57	n
CN1[C@H](C(=O)NC2CCCCC2)[C@@H](CO)[C@@H]2Cn3c(ccc(/C=C/c4ccccc4)c3=O)[C@@H]21	x	x	x	n	x	x	x	x	x	x
O=C1/C(=C\c2cccnc2)CCc2ccccc21	n	n	n	n	x	x	x	x	x	x
Cc1ccc(-c2nc(C=Nc3ccccc3)c(O)o2)cc1	n	n	n	x	x	x	x	x	x	x
CN1c2ccc(-c3ccc(F)cc3)cc2[C@H]2[C@H](CCN2C(=O)c2ccncc2)[C@H]1CO	x	x	x	n	x	x	x	x	x	x
COc1ccc(CCC(=O)N2CCc3ccccc32)cc1	x	n	n	63	n	n	n	n	n	n
CCCCc1nc2cc(C(=O)N3CCN(c4nc(C)cnc4C)CC3)ccc2o1	u	n	n	64.1	n	n	n	n	n	n
COc1cc2[nH]c(C(=O)N3CCc4ccccc43)cc2c(OC)c1OC	n	n	n	58	n	n	n	n	n	n
CO[C@@H]1CC[C@@H]2CCOc3c(C#N)cccc3C(=O)N(C)[C@@H](C)C(=O)N(C)C[C@@H]1O2	x	x	x	n	x	x	x	x	x	x
Cc1cc(Cl)ccc1OCc1nnc(-c2ccccc2C)o1	116	41	n	99	n	n	n	n	n	n
COc1cc(OC)cc(-c2cc3cc4c(cc3cn2)OCO4)c1	n	x	n	n	x	x	x	x	x	x
C[C@@H]1CCCCO[C@H](CN(C)Cc2ccc(Cl)c(Cl)c2)[C@H](C)CN([C@@H](C)CO)C(=O)c2cc(NS(=O)(=O)c3cn(C)cn3)ccc2O1	x	x	x	n	x	x	x	x	x	x
Oc1ccc(-c2csc(Nc3cccc4ccccc34)n2)cc1O	x	n	n	n	x	x	x	x	x	x
COCCCNC(=O)c1c(NC(=O)c2cccs2)sc2c1CCCC2	x	n	n	n	x	x	x	x	x	x
O=C(CCNC(=O)c1ccc(Br)cc1)Nc1nccs1	n	n	n	x	x	x	x	x	x	x
COc1cc(OC)cc(C(=O)Nc2ccc(-c3nc4ccccc4o3)cc2)c1	n	x	n	n	x	x	x	x	x	x
CCNC(=O)O/N=C(\C)c1sc(-c2ccccc2)nc1C	x	n	n	63	n	n	n	n	n	n
COc1cccc2sc(NC(=O)c3ccc(Br)s3)nc12	n	x	n	68	n	n	n	n	n	n
